Drawing on PubChem BioAssay (NCI), this text covers growth inhibition for 39 molecules.

Each structure is given as a SMILES string. About 79,000 compounds went through this panel and 15% of them were active in at least one assay; those are over-represented in the sample as a whole. Values without a mark were called inactive. The source made the active and inactive calls. No stated cut-off is given here; in the data, active means growth inhibition above about 70%; inactive means the rest.

Assay [1] in a line: NCI Yeast Anticancer Drug Screen. Data for the rad50 strain (AID 155).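 Further: 0% = growth of vehicle-only cultures of the same strain.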 The settings on record: S. cerevisiae rad50 strain growth inhibition; at 50.0 µM; stronger effect = higher value. The gist of the method:
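Relative growth inhibition (compound vs vehicle) was measured in yeast with a defined repair-gene alteration.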

A short description of assay [2]: NCI Yeast Anticancer Drug Screen. Data for the mec2-1 strain (AID 157). The conditions noted are these: S. cerevisiae mec2-1 strain, at 50.0 µM, stronger effect = higher value. The gist of the method: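 Cells of the genetically defined mec2-1 yeast strain are incubated with test compound. Inhibition of growth is calculated against vehicle-treated controls.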
Assay [3] is described as follows: NCI Yeast Anticancer Drug Screen. Data for the sgs1 mgt1 strain (AID 161).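 Further: 0% = growth of cultures given vehicle only.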 The settings on record: S. cerevisiae sgs1 mgt1 strain, at 50.0 µM, stronger effect = higher value. The gist of the method:
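Read-out: growth inhibition vs vehicle controls. Cells: mutant yeast strain deficient in DNA damage repair.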

Assay [4] can be described thus: NCI Yeast Anticancer Drug Screen. Data for the cln2 rad14 strain (AID 165).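 Further: 0% = growth equal to vehicle treated cultures.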 The conditions noted are these: S. cerevisiae cln2 rad14 strain, at 50.0 µM, stronger effect = higher value. A digest of the protocol: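 The screen exposed genetically defined yeast (cln2 rad14) to test compounds and scored growth inhibition relative to vehicle-treated controls.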
Assay [5] can be described thus: NCI Yeast Anticancer Drug Screen. Data for the bub3 strain (AID 167). The settings on record: S. cerevisiae bub3 mutant strain, at 50.0 µM, stronger effect = higher value. A digest of the protocol: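 Screening used yeast with an engineered genetic alteration affecting cell cycle control. Compound-exposed cultures were compared with vehicle cultures, and reduced growth was taken as inhibition.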

The nature of assay [6]: NCI Yeast Anticancer Drug Screen. Data for the mlh1 rad18 strain (AID 175). The conditions noted are these: S. cerevisiae mlh1 rad18 strain growth inhibition; at 50.0 µM; stronger effect = higher value. The gist of the method:
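Compound-treated yeast growth, normalised to vehicle controls. Strain bears defined DNA repair mutations.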

Take `COC(=O)C(C)(C)c1ccccc1C(C)(C)C(=O)OC`: the growth inhibition was -5.85% in assay [1]; 6.05% in assay [2]; -1.4% in assay [3]; -7.95% in assay [4]; 9.35% in assay [5]; 3.9% in assay [6].

`C[C@H]1S[C@H](c2c(F)cccc2F)n2c1nc1ccccc12`: the growth inhibition was 9.5% in assay [1]; -10.6% in assay [2]; 43.8% in assay [3]; -0.25% in assay [4]; 26.6% in assay [5]; 35% in assay [6].

Take `CCOC(CN(CC)CC)OCC`: the growth inhibition in assay [1] is -6.75%; in assay [2], -27.6%; in assay [3], -5.15%; in assay [4], 7.2%; in assay [5], -21.8%; in assay [6] it was 2.15%.

As to `O=C(/C(=C(/Br)I)c1ccccc1)c1ccccc1`, the growth inhibition in assay [1] is -13.8%; in assay [2] it was 16%; in assay [3], 26.6%; in assay [4] it was 14.1%; in assay [5], 42.6%; in assay [6], 28.4%.

Take `O=[n+]1ccn([O-])c2cc(Cl)ccc21`: the growth inhibition was 13.6% in assay [1]; 13.2% in assay [2]; 10.2% in assay [3]; -16.2% in assay [4]; -5.1% in assay [5]; 9.85% in assay [6].

For the molecule `COC(CC1(OC)OC(=O)C=C1N)OC` (centres undefined), the growth inhibition in assay [1] was -7.05%; in assay [2], 20.1%; in assay [3], -12.7%; in assay [4] it was -28.3%; in assay [5], 16.8%; in assay [6], -3.05%.

`CCCC(C)OC(=O)CC(c1ccccc1)N1CCCCC1` (centres undefined): the growth inhibition in assay [1] was 41.7%; in assay [2], -10.1%; in assay [3], 23.4%; in assay [4] it was -23.6%; in assay [5] it was 40.2%; in assay [6], 26.5%.

With `CCCCCCCCCCCCCCCCN(C)C(=S)c1ccc(OC)cc1`, the growth inhibition in assay [1] was 25.4%; in assay [2], -3.4%; in assay [3] it was -1.8%; in assay [4] it was -3.15%; in assay [5], -1%; in assay [6], -8.4%.

In the case of `CN(C)CCOc1cccc(OCCN(C)C)n1`, the growth inhibition in assay [1] is 10.7%; in assay [2] it was -3.25%; in assay [3] it was 3.2%; in assay [4], 1.1%; in assay [5] it was 9.35%; in assay [6], 8.7%.

For `O=C1NC(N2CCCC(CO)C2)=N/C1=C\c1ccc(O)cc1` (centres undefined), the growth inhibition in assay [1] was 13.1%; in assay [2], 2.05%; in assay [3] it was -15.3%; in assay [4] it was 33.4%; in assay [5], -9.6%; in assay [6], -31.6%.

As to `CC(C)NC(=O)c1ccc(CBr)cc1`, the growth inhibition is 0.8% in assay [1]; 9.05% in assay [2]; -10.1% in assay [3]; 9.8% in assay [4]; 10.4% in assay [5]; 14.3% in assay [6].

For `O=C(O)c1cccc(-c2nn[nH]n2)c1`, the growth inhibition in assay [1] is 2.75%; in assay [2] it was 0.5%; in assay [3], -4.55%; in assay [4], -55%; in assay [5], 0.25%; in assay [6], -2.7%.

Take `Cc1cccc2nc(-c3ccccn3)n(CCc3ccncc3)c12`: the growth inhibition was 98.8% (active) in assay [1]; 99.2% (active) in assay [2]; 99.2% (active) in assay [3]; 98.1% (active) in assay [4]; 98.8% (active) in assay [5]; 98.7% (active) in assay [6].

As to `COc1cc2c(cc1OC)[C@H]1C(COC(=O)c3ccccc3)CSC(=Nc3ccccc3)N1CC2` (some centres undefined), the growth inhibition was 21.9% in assay [1]; 17.6% in assay [2]; 36% in assay [3]; 49.8% in assay [4]; 36.9% in assay [5]; 22.3% in assay [6].

For `COC(=O)c1ccc(NCc2cc(O)ccc2O)cc1O`, the growth inhibition in assay [1] was 88.5% (active); in assay [2] it was 90.5% (active); in assay [3] it was 83.7% (active); in assay [4], 67.7%; in assay [5] it was 84.8% (active); in assay [6] it was 91.5% (active).

`Cc1ccc(C(=O)CC2(O)C(=O)Nc3ccccc32)cc1` (centres undefined): the growth inhibition was 25.4% in assay [1]; 17.4% in assay [2]; 22.4% in assay [3]; 16.9% in assay [4]; 14.3% in assay [5]; 20.9% in assay [6].

Consider `CN1C(c2ccncc2)=NCC12CCCCC2`, for which the growth inhibition was 17.2% in assay [1]; 7.35% in assay [2]; 3.6% in assay [3]; 1.05% in assay [4]; 13.2% in assay [5]; -1.5% in assay [6].

Turning to `O=C(/C=C/c1ccccc1)NC1C=Nc2ccccc2NC1=O` (centres undefined), the growth inhibition in assay [1] is 13.8%; in assay [2], 18.2%; in assay [3], 7.2%; in assay [4], -11.9%; in assay [5], 7.05%; in assay [6], 16.1%.

For `CCOC(=O)C(C)C(=O)NCc1ccccc1` (centres undefined), the growth inhibition was -4.55% in assay [1]; -4.9% in assay [2]; -6.8% in assay [3]; -43.5% in assay [4]; 9.35% in assay [5]; 11.3% in assay [6].

`CCCCOC(=O)C(=O)OCCCC`: the growth inhibition was 13.7% in assay [1]; -2.9% in assay [2]; 3.75% in assay [3]; 14.8% in assay [4]; 21.1% in assay [5]; 17.2% in assay [6].

Regarding `COc1cc2c(cc1C)C(C)(C)CCC2(C)C`, the growth inhibition in assay [1] was 7.8%; in assay [2], -0.45%; in assay [3] it was -3.1%; in assay [4] it was -45.1%; in assay [5] it was 20.6%; in assay [6], 4.15%.

In the case of `CCNc1ccc(-c2ccc(NCC)cc2)cc1`, the growth inhibition in assay [1] was 31.6%; in assay [2], -14%; in assay [3], 26%; in assay [4], 3.2%; in assay [5] it was -1.45%; in assay [6], 36.9%.

As to `NC(=S)N/N=C\CC(O)(C(F)(F)F)C(F)(F)F`, the growth inhibition in assay [1] is -16.7%; in assay [2] it was -19.2%; in assay [3], -7.45%; in assay [4], 0.5%; in assay [5], 7.1%; in assay [6], -2.3%.

With `CC(=O)OC1CN(c2ccc(Br)cc2)CC(OC(C)=O)CN(c2ccc(Br)cc2)C1` (centres undefined), the growth inhibition in assay [1] is 6.25%; in assay [2] it was 9.7%; in assay [3], -13.8%; in assay [4], -32.9%; in assay [5] it was -5.55%; in assay [6] it was -13.3%.

For `CCc1ccc2[nH]nc(CCC(=O)O)c(=O)c2c1`, the growth inhibition in assay [1] is -1.5%; in assay [2] it was -4.7%; in assay [3], -13.2%; in assay [4] it was -12.4%; in assay [5], -23.2%; in assay [6], -7.05%.

In the case of `CCOC(=O)c1cc2cc(Cc3ccc4[nH]c(C(=O)OCC)cc4c3)ccc2[nH]1`, the growth inhibition in assay [1] is -12.8%; in assay [2] it was -21.4%; in assay [3] it was -26.2%; in assay [4], -26.4%; in assay [5], -32.2%; in assay [6], -43.6%.

`COCn1cnc2c(ccn2C2OC(CO)C(O)C2O)c1=O` (centres undefined): the growth inhibition is -25.4% in assay [1]; 0% in assay [2]; -8.9% in assay [3]; -2.1% in assay [4]; 4% in assay [5]; 4.55% in assay [6].

Take `Cc1ccccc1NC(=O)C(=O)Cc1nc2ccccc2s1`: the growth inhibition in assay [1] is 14.8%; in assay [2], -8.7%; in assay [3] it was -1.5%; in assay [4], 11.8%; in assay [5], 9.15%; in assay [6], 20.4%.

As to `CCOCCOCCOc1c(Cl)cc(Cl)cc1Cl`, the growth inhibition in assay [1] was -6.65%; in assay [2], 1.9%; in assay [3], -7.35%; in assay [4], -46%; in assay [5] it was 30.2%; in assay [6], -21.6%.

With `Cc1nn(C)c(=O)c(N)c1-c1cc(-c2ccc(Cl)cc2)n[nH]1`, the growth inhibition is 13.9% in assay [1]; 4.45% in assay [2]; 19.9% in assay [3]; 20.1% in assay [4]; 18.1% in assay [5]; 13.9% in assay [6].

Turning to `Oc1ccc(-c2nc(-c3ccccc3)c(-c3ccccc3)[nH]2)cc1`, the growth inhibition in assay [1] was -23.1%; in assay [2], -14.9%; in assay [3], -1.1%; in assay [4] it was -46.3%; in assay [5], -8.3%; in assay [6], 4.05%.

Turning to `CC(C)CNC(=S)N/N=C/C=C/c1ccc(C(C)C)cc1`, the growth inhibition in assay [1] is -18.2%; in assay [2], -12.7%; in assay [3] it was 20.3%; in assay [4], -16.1%; in assay [5], 53.9%; in assay [6] it was 0.35%.

Turning to `Cc1ccc(O)cc1C=C(Cl)Cl`, the growth inhibition is 18.6% in assay [1]; 0.25% in assay [2]; 35.6% in assay [3]; 22.8% in assay [4]; -0.3% in assay [5]; 11.4% in assay [6].

Consider `COC(=O)C1OC1c1ccncc1` (centres undefined), for which the growth inhibition was 19.1% in assay [1]; 6.15% in assay [2]; 32.3% in assay [3]; 5.3% in assay [4]; 0.1% in assay [5]; 5.5% in assay [6].

On to `CC[N+](C)(CC)CCN1C(=O)CC[C@@]2(C)C1=CC[C@@H]1[C@@H]2CC[C@@]2(C)[C@H]1CC[C@]2(C)O`, for which the growth inhibition in assay [1] was 6.65%; in assay [2] it was 8.8%; in assay [3], 6.45%; in assay [4] it was 29.5%; in assay [5] it was 9.7%; in assay [6] it was 12.1%.

Turning to `OCCc1ccc2ccccc2c1`, the growth inhibition in assay [1] was 4.05%; in assay [2], -5.95%; in assay [3], 3.05%; in assay [4], -9.3%; in assay [5] it was 13.8%; in assay [6] it was -1.15%.

Consider `CCC(=O)Nc1cc(Cl)ccc1C`, for which the growth inhibition was 46.6% in assay [1]; 31.4% in assay [2]; 26.3% in assay [3]; 23.4% in assay [4]; 9.25% in assay [5]; 26.3% in assay [6].

As for `CN(C(N)=O)C1CCCC1`, the growth inhibition was 12% in assay [1]; -21.3% in assay [2]; -5.65% in assay [3]; 1.4% in assay [4]; 9.4% in assay [5]; 6.35% in assay [6].

Take `C[N+]1(C(CO)Cc2c[nH]c3ccccc23)Cc2ccccc2C1` (centres undefined): the growth inhibition in assay [1] was 10.6%; in assay [2], 14.6%; in assay [3], -19.1%; in assay [4] it was -8.35%; in assay [5] it was -65.5%; in assay [6], -5.7%.
